High-throughput results deposited in PubChem BioAssay by National Center for Advancing Translational Sciences (NCATS).
This is a sample that favours compounds with a hit; in the whole collection about 5.8% have one here.
ALOX12 inh: ALOX12 (human) lipoxygenase inhibition. hit rate 1.1% among 580,000. Potency, µM (titrated, usually from 108 µM), inactives show at the top dose activity change, negative = inhibition, hits mostly inhibitors. AID 1671190. purified 12hLO, xylenol orange hydroperoxide absorbance; also: % is scaled to controls: 0 for no effect and ±100 for the full control effect
Target sequence (P18054 whole entry, looked up): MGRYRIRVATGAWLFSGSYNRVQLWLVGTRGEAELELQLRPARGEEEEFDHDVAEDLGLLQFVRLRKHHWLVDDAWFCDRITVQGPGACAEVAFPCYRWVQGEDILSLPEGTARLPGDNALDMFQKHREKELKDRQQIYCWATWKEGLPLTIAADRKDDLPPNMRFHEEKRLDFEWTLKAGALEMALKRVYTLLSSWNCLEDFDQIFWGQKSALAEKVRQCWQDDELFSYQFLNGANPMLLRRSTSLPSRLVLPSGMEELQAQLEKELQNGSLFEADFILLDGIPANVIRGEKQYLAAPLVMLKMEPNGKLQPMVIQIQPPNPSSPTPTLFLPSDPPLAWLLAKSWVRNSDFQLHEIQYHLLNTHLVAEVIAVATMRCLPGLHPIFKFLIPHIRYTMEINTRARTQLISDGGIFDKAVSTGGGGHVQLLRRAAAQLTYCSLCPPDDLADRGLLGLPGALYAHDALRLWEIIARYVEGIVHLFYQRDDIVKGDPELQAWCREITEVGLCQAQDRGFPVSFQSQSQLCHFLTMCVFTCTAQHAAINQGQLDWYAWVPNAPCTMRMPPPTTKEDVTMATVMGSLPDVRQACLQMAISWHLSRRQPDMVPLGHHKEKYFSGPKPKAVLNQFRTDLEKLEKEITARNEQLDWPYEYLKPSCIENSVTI
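Purified human 12hLO at 150 nM in 25 mM Hepes, 0.01% Triton X-100, pH 7.0, preincubated 15 min at room temperature with compound. Reaction started with 40 uM arachidonic acid, 30 min at room temperature. Hydroperoxide measured by Fe-xylenol orange, 573/405 nm absorbance ratio.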
PINK1 modulator: modulators of PINK1 expression; PINK1 immunofluorescence, high-content cytometry, 24 h; Potency, µM (doses to about 76.6 µM), inactives show at the top dose activation (PINK1 increase), usual class: activators; hit rate 0.2% among 410,000; AID 624263; active = well fitted activation curve with a large enough effect; inconclusive = small, poorly fitted or top-dose-only effect; cell line not stated here; also: % of control where 0% means no effect; nearly all actives have a fitted effect of over 65% in size
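Readout is PINK1 immunofluorescence, quantified alongside mitochondrial, cell and nuclear markers by laser-scanning microplate cytometry. Cells from a stable line were exposed to compound titrations (5 concentrations) for 24 hours, with CCCP controls.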
KB-V1 cytotox: kills drug-selected multidrug resistant KB-V1 cells. hit rate 3.4% among 400,000. AID 1347076. KB-V1 MDR cells viability, CellTiter-Glo, 72 h. Potency, µM (top dose mostly 46.1 µM), actives largely listed as cytotoxic; also: % is scaled to controls: 0 for no effect and ±100 for the full control effect; nearly all actives have a fitted effect of over 60% in size
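qHTS viability screen in drug-selected KB-V1 MDR cells: 72 h compound treatment at 37 degrees C, ATP luminescence end point.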
MCF10A rereplic: inducers of DNA re-replication in MCF 10A breast cells; hit rate 2.9% among 350,000; Potency, µM (highest dose often 46.1 µM), for the others: at the top dose activity, positive = re-replication, most hits filed as activators; AID 624296; MCF 10A DNA re-replication, Hoechst nuclear intensity, 48 h; also: % of control where 0% means no effect; nearly all actives have a fitted effect of over 50% in size
KB-3-1 cytotox: KB-3-1 parental cell cytotoxicity | KB-3-1 viability, CellTiter-Glo ATP luminescence, 72 h | Potency, µM (doses to about 46.1 µM), usual class: cytotoxic | hit rate 1.4% among 400,000; also: % is scaled to controls: 0 for no effect and ±100 for the full control effect; nearly all actives have a fitted effect of over 60% in size
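Screening of KB-3-1 cells (DMEM, 10% FBS, phenol-red free) ran from lowest to highest compound concentration; after 72 h at 37 °C viability was read luminescently and curves fitted.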
SW480 rereplic: inducers of DNA re-replication in SW480 colon cancer cells; SW480 DNA re-replication, Hoechst DNA content imaging, 48 h; Potency, µM (series often up to 46.1 µM), for inactives: top-dose re-replication activation, usual class: activators; hit rate 1.8% among 340,000; also: % of control where 0% means no effect; nearly all actives have a fitted effect of over 55% in size
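SW480 cells exposed to compounds for 48 hr at 37 C, 5% CO2, then Hoechst-stained 40 min. Nuclear DNA content imaged by fluorescence scanning (405 nm excitation, 500-530 nm emission); re-replication scored as increased high-intensity nuclei.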
Active calls of the source: *; i = inactive; ? = inconclusive; nt = not tested or not shown; [ ] = remark or other dose. Unless noted, calls follow the shape of the dose curve; as a rule, active = well fitted curve in the direction sought with a large enough effect; inconclusive = small, poorly fitted or top-dose-only effect, or another doubt; inactive = no such curve, though single readings can be large; an effect the other way counts as inactive or inconclusive. Potency is read from the fitted curve at half-maximal effect.

SMILES | ALOX12 inh | PINK1 modulator | KB-V1 cytotox | MCF10A rereplic | KB-3-1 cytotox | SW480 rereplic
C[C@]12c3[nH]c4cc(-c5ccco5)ccc4c3CCN1C(=O)[C@@H](CC(=O)NCCN1CCOCC1)C[C@@H]2C(=O)N1CCOCC1 | -15% | 0% | ? | 4% | i | ?
O=C(CSc1nnc(Cc2cc(=O)[nH]c(=O)[nH]2)n1-c1ccc(F)cc1)c1ccccc1 | -11% | nt | nt | nt | nt | nt
CCOc1ccc2c(c1)C(=O)C(=O)N2CC1COc2ccccc2O1 (stereo unspecified) | 0% | 4% | i | ? | 13µM* | 8.2µM*
C/C=C1\NC(=O)[C@H](CC(N)=O)N(C)C(=O)C([C@@H](C)O)NC(=O)C(CCCc2ccc(OC)cc2)NC(=O)[C@H](C(C)C)NC(=O)/C(=C\C)NC(=O)[C@H](O)[C@@H](C[C@@H](O)CCCCCCC)NC(=O)[C@H](C)NC(=O)CN(C)C(=O)[C@H](CCC(N)=O)NC1=O (stereo partly specified) | 8% | 0% | i | 18µM* | 16µM* | ?
COc1ccccc1N1CCN(CCCCCCOc2ccc(F)cc2)CC1 | -30% | ? | 3.7µM* | ? | ? | ?
Cc1nc2nc[nH]c2cc1Br | 8% | 0% | ? | 1% | i | 0%
COc1ccc(-c2csc(N(CC3CCCO3)C(=O)c3ccc(C)cc3)n2)cc1 (stereo unspecified) | -13% | 5%[38.3 µM] | 3.7µM* | -1% | ? | -2%
COc1ccc(NC(=O)c2ccc(F)cc2)cc1S(=O)(=O)Nc1cc(C)ccc1Br | ? | ? | 4.6µM* | 15µM* | ? | ?
Cc1cc2oc(C(=O)N(Cc3ccccc3)Cc3ccco3)cc(=O)c2cc1Cl | 0% | nt | nt | nt | nt | nt
CCN1C(=O)[C@H]2[C@@H](c3ccc(-c4ccc5c(c4)OCO5)cc3)N3CCC[C@@]3(C(=O)OC)[C@H]2C1=O | -11% | -1% | ? | ? | i | 1%
CCOC(=O)C1NN=C(C(=O)c2ccccc2)C1c1ccccc1 (stereo unspecified) | -7% | 0% | 21µM* | 10% | i | 0%
Cn1c(CN2CCOCC2)nnc1SCC(=O)Nc1ccc2c(c1)OCCO2 | -5% | 0%[38.3 µM] | i | 0% | i | -2%
O=C(O)c1ccc(N/N=C/c2ccc(-c3cccc(Cl)c3)o2)cc1 | 8% | ? | i | ? | ? | 21µM*
CCOC(=O)C1=C(C)N(C[C@@H]2CC[C@@H](Cc3ccc4cc(OC)ccc4c3)O2)C(=O)NC1c1ccc(OC)cc1 (stereo partly specified) | -34% | 1% | ? | 4.1µM* | i | ?
O=C(Nc1ncn[nH]1)C1CC(=O)N(c2ccc3c(c2)OCCO3)C1 (stereo unspecified) | 8% | nt | nt | nt | nt | nt
O=C(O)Cc1cccn1-c1ccc(Cl)cc1 | -22% | nt | nt | nt | nt | nt
CCCCNC(=S)NCc1ccc2[nH]c(C)cc2c1 | ? | 4% | i | ? | i | -3%
Cc1nc2c3cc(F)ccc3n(CCN3CCCCC3)c2s1 | 0% | 7% | i | 23µM* | ? | ?
Cc1ccc(NC(=O)Cn2cnnc2C#N)cc1Cl | -3% | nt | nt | nt | nt | nt
Cc1noc(C)c1C(=O)Nc1sc(C)c(-c2ccccc2)c1C#N | -5% | 28µM* | 4.1µM* | 7% | 13µM* | -1%
Cc1nc2cc(F)cc(C(=O)NCCCN(C)C(C)C)c2nc1C | -9% | nt | nt | nt | nt | nt
Cc1oc(C(C)(C)C)cc1C(=O)N1CCN(C(c2ccccc2)c2ccccc2)CC1 | 144% | ? | i | 12µM* | i | ?
O=C(NNC(=O)c1cccc(S(=O)(=O)N2CCN(c3ccccc3)CC2)c1)c1ccc(Cl)cc1 | 6% | -1% | 16µM* | ? | i | -4%
COC(=O)c1ccccc1NC(=O)Nc1ncccc1C | -9% | 1% | i | 2% | i | 21µM*
COc1cccc(-c2ccc(NC(=O)C3CCCN(CCCn4nc(C)cc4C)C3)cc2)c1 (stereo unspecified) | -4% | 4% | i | ? | ? | 21µM*
COc1ccc(-n2ccc(=O)c(C(=O)Nc3cc(OC)ccc3OC)n2)cc1 | -55% | nt | nt | nt | nt | nt
COc1cc2[nH]c(=O)n(CCCCCC(=O)NC3CCCC3)c(=O)c2cc1OC | -18% | 0% | i | -3% | i | -5%
CCCn1cnc2nc(COc3cc(NC(=O)COc4ccc(C)c(C)c4)ccc3C)cc(=O)n21 | -17% | nt | nt | nt | nt | nt
